The values that follow come from PubChem BioAssay (EPA / NIEHS).

Active and inactive are the calls of the source. Rule for the calls: active = hit-call score of the fitted dose curve at least 0.9, where 1 is the maximum; inactive = score below 0.9.

Read-out in one assay: Human Leukocyte Antigen - DR isotype (HLADR), HLA-DRA (gene 3122)
In words: BSK_BE3C_HLADR: BioMAP Diversity Plus: BE3C Assay for Human Leukocyte Antigen - DR isotype (HLADR) Biomarker Activity (AID 2283032). The following applies: primary human bronchial epithelial cells; actives raise or lower the signal. The method, boiled down: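 Signal came from an ELISA for HLA-DR in human bronchial epithelial primary cells harvested 24 h after treatment; gain- and loss-of-signal fitting used DMSO controls as reference.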
Take `Cc1ccc2nc3sc(=O)sc3nc2c1`: the AC50 (as a rule, the concentration giving half of the maximal activity seen) is 5 µM (active).
In the case of `OC(Cc1ccccc1Cl)(Cn1cncn1)C1(Cl)CC1` (centres undefined), the result was inactive.
Consider `Cc1ccccc1OP(=O)(Oc1ccccc1)Oc1ccccc1`, for which the AC50 is 11.5 µM (active).
Consider `CCOC(=O)CCN(SN(C)C(=O)Oc1cccc2c1OC(C)(C)C2)C(C)C`, for which the outcome was inactive.
In the case of `OC(Cc1ccccc1Cl)(Cn1[nH]cnc1=S)C1(Cl)CC1` (centres undefined), the AC50 is 20 µM (active).
Turning to `CCOP(=O)(OCC)SCCSCC`, the result was inactive.
Turning to `O=[N+]([O-])c1ccc(Nc2ccccc2)cc1`, the outcome was inactive.
With `Cc1ccccc1OP(=O)(Oc1ccccc1C)Oc1ccccc1C`, the concentration at half-maximal activity (AC50) was 20 µM (active).
On to `CCOC(=O)C(SP(=S)(OC)OC)c1ccccc1` (centres undefined), for which the result was inactive.
Consider `c1ccc(-c2cccc(-c3ccccc3)c2)cc1`, for which the concentration at half-maximal activity (AC50) is 20 µM (active).
For the molecule `Cc1ccc(OP(=O)(Oc2ccc(C)cc2C)Oc2ccc(C)cc2C)c(C)c1`, the result was inactive.
Still for that read-out and setting: the entry for `CC(C)(C)c1ccccc1O` is “inactive”.
On to `O=S(=O)(C(Cl)(Cl)Cl)C(Cl)(Cl)Cl`, for which the AC50 is 3.17 µM (active).
For the molecule `C=CC(Cl)CCl` (centres undefined), the result was inactive.
Still for that read-out and setting: for `CCOP(=O)(OCC)OC(=CCl)c1ccc(Cl)cc1Cl` the value was “inactive”; for `OCCN(CCO)CCO`, “inactive”.
Take `[Cl][Sn]([c]1ccccc1)([c]1ccccc1)[c]1ccccc1`: the AC50 was 0.0934 µM (active).
Take `C#CCOC(=O)/C=C(C)/C=C/CC(C)CCCC(C)C` (centres undefined): the outcome was inactive.
On the same count and under the same terms, the entry for `CCOP(=S)(OCC)OP(=S)(OCC)OCC` is “inactive”; for `O=S(=O)(c1ccc(Cl)cc1)c1cc(Cl)c(Cl)cc1Cl` it is “inactive”; for `Cc1cc(C)cc(C)c1` it is “inactive”.

Read-out in another assay: Vascular cell adhesion molecule 1 (VCAM1), VCAM1 (gene 7412)
Description: BSK_4H_VCAM1: BioMAP Diversity Plus: 4H Assay for Vascular cell adhesion molecule 1 (VCAM1) Biomarker Activity (AID 2283033).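 For outcome: cell-surface VCAM-1 protein measured by ELISA.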 The following applies: primary human endothelial cells (HUVEC); actives raise or lower the signal. The gist of the method:
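Endpoint derived from bidirectional fitting against DMSO controls of VCAM-1 ELISA signal in umbilical vein endothelial cells sampled at 24 h following treatment.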
As to `Cc1ccc2nc3sc(=O)sc3nc2c1`, the AC50 is 7.39 µM (active).
Consider `OC(Cc1ccccc1Cl)(Cn1cncn1)C1(Cl)CC1` (centres undefined), for which the outcome was inactive.
In the case of `Cc1ccccc1OP(=O)(Oc1ccccc1)Oc1ccccc1`, the half-maximal activity concentration (AC50) was 26.1 µM (active).
Take `O=[N+]([O-])c1cccc2ccccc12`: the outcome was inactive.
The same measure, in the same setting: for `Oc1c(Cl)cc(Cl)cc1Cl` the value was “inactive”.
Take `CCOC(=O)CCN(SN(C)C(=O)Oc1cccc2c1OC(C)(C)C2)C(C)C`: the AC50 is 31 µM (active).
Same read-out and setting: for `OC(Cc1ccccc1Cl)(Cn1[nH]cnc1=S)C1(Cl)CC1` (centres undefined) the value was 20 µM (active).
Regarding `CCOP(=O)(OCC)SCCSCC`, the outcome was inactive.
Take `N#CCCC(Br)(C#N)CBr` (centres undefined): the AC50 was 7.87 µM (active).
On to `Cc1cc(C(C)(C)c2ccc(O)c(C)c2)ccc1O`, for which the AC50 was 16.8 µM (active).
Take `O=C(O)COc1cc(Cl)c(Cl)cc1Cl`: the outcome was inactive.
Same read-out and setting: the entry for `O=[N+]([O-])c1ccc(Nc2ccccc2)cc1` is “inactive”.
For `Cc1ccccc1OP(=O)(Oc1ccccc1C)Oc1ccccc1C`, the concentration at half-maximal activity (AC50) was 7.84 µM (active).
The same measure, in the same setting: the figure for `CCOC(=O)C(SP(=S)(OC)OC)c1ccccc1` (centres undefined) is 27.1 µM (active).
`CC(C)(C)c1cc([N+](=O)[O-])cc(C(C)(C)C)c1O`: the outcome was inactive.
Still for that read-out and setting: the entry for `CC1(C)[C@H](C(=O)O[C@H](C#N)c2cccc(Oc3ccccc3)c2)[C@@H]1/C=C(\Cl)C(F)(F)F` is “inactive”.
On to `c1ccc(-c2cccc(-c3ccccc3)c2)cc1`, for which the AC50 is 14 µM (active).
For the molecule `Cc1ccc(OP(=O)(Oc2ccc(C)cc2C)Oc2ccc(C)cc2C)c(C)c1`, the outcome was inactive.
As for `CC(C)(C)c1ccccc1O`, the result was inactive.
Take `O=S(=O)(C(Cl)(Cl)Cl)C(Cl)(Cl)Cl`: the half-maximal activity concentration (AC50) was 1.43 µM (active).
Turning to `C=CC(Cl)CCl` (centres undefined), the result was inactive.
As to `CCOP(=O)(OCC)OC(=CCl)c1ccc(Cl)cc1Cl`, the AC50 was 32 µM (active).
With `COc1ccccc1N`, the result was inactive.
The same measure, in the same setting: the entry for `CCN(CC)C(=O)C(Cl)=C(C)OP(=O)(OC)OC` is “inactive”; for `CC(C=O)Cc1ccc2c(c1)OCO2` (centres undefined) it is “inactive”.
Still for that read-out and setting: the entry for `OCCN(CCO)CCO` is “inactive”.
For `[Cl][Sn]([c]1ccccc1)([c]1ccccc1)[c]1ccccc1`, the concentration at half-maximal activity (AC50) is 0.0783 µM (active).
Same read-out and setting: for `C#CCOC(=O)/C=C(C)/C=C/CC(C)CCCC(C)C` (centres undefined) the value was 26.4 µM (active).
For `CN(C)C(=S)S`, the result was inactive.
Same read-out and setting: the entry for `CC(C)=CC1C(C(=O)OCc2cccc(Oc3ccccc3)c2)C1(C)C` (centres undefined) is “inactive”.
As to `CCOP(=S)(OCC)OP(=S)(OCC)OCC`, the half-maximal activity concentration (AC50) was 33 µM (active).
Same read-out and setting: for `O=S(=O)(c1ccc(Cl)cc1)c1cc(Cl)c(Cl)cc1Cl` the value was 20 µM (active).
For `Cc1cc(C)cc(C)c1`, the result was inactive.
